Shown are actives, neighbours in structure and some others; about 8% of the full set was active somewhere.
HT1080 IDH1KD tx = HT-1080 IDH1 knockdown cell toxicity (counter line); Potency, µM (top dose mostly 46.1 µM), for inactives: top-dose activity, negative = toxicity, usual class: cytotoxic; hit rate 2% among 360,000; HT-1080 IDH1 knockdown viability, ATP luminescence, 48 h;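 further: 0% = DMSO wells and -100% = cell-free medium wells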
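Knockdown cells (IDH1KD HT-1080) received compounds 2 h after plating at 750 cells/well and were kept 48 h at 37 °C in 5% FBS RPMI. A CellTiter-Glo luminescence read gave % activity for curve fitting.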
MCF10A rerep = DNA re-replication induction in MCF 10a cells. MCF 10A DNA re-replication, Hoechst nuclear intensity, 48 h. Potency, µM (doses to about 46.1 µM), for the others: top-dose activity, positive = re-replication, actives largely listed as activators. hit rate 2.9% among 350,000. AID 624296; further: % of control where 0% means no effect; nearly all actives have a fitted effect of over 50% in size
SW480 rerep = inducers of DNA re-replication in SW480 colon cancer cells; SW480 DNA re-replication, Hoechst DNA content imaging, 48 h; Potency, µM (top dose mostly 46.1 µM), for inactives: top-dose re-replication activation, most hits filed as activators; hit rate 1.8% among 340,000; further: % of control where 0% means no effect; nearly all actives have a fitted effect of over 55% in size
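Image-based read-out: total Hoechst fluorescence of nuclei (405 nm excitation, 500-530 nm emission), with hits raising the fraction of high-intensity nuclei. SW480 colon cells incubated 48 hr with compounds at 37 C.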
KB-3-1 cytotox = kills parental KB-3-1 adenocarcinoma cells; KB-3-1 viability, CellTiter-Glo ATP luminescence, 72 h; Potency, µM (doses to about 46.1 µM), hits mostly cytotoxic; hit rate 1.4% among 400,000; AID 1347075; further: on the % scale 0 is the no-effect control and ±100 the full control effect; nearly all actives have a fitted effect of over 60% in size
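KB-3-1 cells, DMEM (no phenol red) + 10% FBS; compound by pin transfer, 72 h, 37 °C. Readout: CellTiter-Glo luminescence after 10 min. Data normalized, curve-fitted.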
HT1080NT lethal = kills 2HG-producing HT-1080-NT fibrosarcoma cells; HT-1080-NT fibrosarcoma viability, CellTiter-Glo ATP luminescence, 48 h; Potency, µM (highest dose often 46.1 µM), without a hit: at the top dose activity, negative = less viability, usual class: cytotoxic; hit rate 1.6% among 360,000;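 further: NT is the 2HG producing partner of a matched IDH1 knockdown line; 0% = DMSO-treated cells and -100% = media-only wells without cells; nearly all actives have a fitted effect of over 55% in size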
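Luminescent CellTiter-Glo readout after 48 hours of compound exposure at 37 degrees C defined viability of HT-1080-NT cells. Activity was normalized to DMSO wells and cell-free media wells; concentration-response curves were fitted and assigned curve classes.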
KB-V1 cytotox = KB-V1 MDR subline cytotoxicity; AID 1347076; KB-V1 MDR cells viability, CellTiter-Glo, 72 h; hit rate 3.4% among 400,000; Potency, µM (top dose mostly 46.1 µM), most hits filed as cytotoxic; further: on the % scale 0 is the no-effect control and ±100 the full control effect; nearly all actives have a fitted effect of over 60% in size
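Potencies derive from concentration-effect curves fitted to normalized luminescence (CellTiter-Glo) of KB-V1 cells treated for 72 h at 37 degrees C in phenol-red-free DMEM containing 10% FBS.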
* marks the source's active call; other numbers are inactive results; i = inactive; u = inconclusive; x = not tested or not shown; [ ] = another dose, or the depositor's remark. The call rests on the fitted dose curve; in most records, active means well fitted curve in the direction sought with a large enough effect; inconclusive means small, poorly fitted or top-dose-only effect, or another doubt; inactive means no such curve, though single readings can be large; an effect the other way counts as inactive or inconclusive. Potency means the concentration at half of the fitted maximal effect.

SMILES | HT1080 IDH1KD tx | MCF10A rerep | SW480 rerep | KB-3-1 cytotox | HT1080NT lethal | KB-V1 cytotox
Cc1cccn2c(=O)c3cc(C(=O)NC4CCCC4)c(=N)n(C4CCCC4)c3nc12 | u | 3.5µM* | 7.1µM* | u | u | u
Cc1ccc2nc(-c3sc4nc(C)ccc4c3N)[nH]c2c1 | -5% | 16µM* | u | i | 0% | i
O=C(Nc1ccccn1)C1CCCN(c2ncnc3c2nc2n3CCCCC2)C1 (configuration not stated) | -12% | 23µM* | -3% | i | 0% | i
CCOC(=O)c1c(-c2ccc(OC)cc2)csc1NC(=O)CNCc1ccco1 | 5% | u | -2% | i | 4% | 10µM*
CSc1cccc(NC(=S)NC(=O)CCc2ccccc2)c1 | -20% | 16µM* | u | u | -17% | u
COc1ccc(CN(C)C(=O)COC(=O)c2ccc3c(c2)OCO3)cc1OC | 0% | -5% | -18% | i | -7% | i
CC(=O)/C(N=Nc1ccc(SC(F)F)cc1)=C(\C)O | 0% | u | 8.2µM* | i | 1% | i
Cc1nc2ccccc2n1CCOc1ccc([N+](=O)[O-])cc1 | -13% | 26% | 1% | i | -1% | i
COCCNc1oc(/C=C/c2ccccc2)nc1C#N | 0% | 15% | 1% | i | 3% | i
COc1ccc(-c2cc(C(=O)NCCc3ccccc3)c3c(-c4ccc(Cl)cc4)[nH]nc3n2)cc1 | x | x | x | i | x | 23µM*
Cc1ccc(C(=O)c2cc([N+](=O)[O-])ccc2N2CCCCC2)cc1C | 1.5µM* | u | 1.8µM* | 2.9µM* | 1.6µM* | 5.8µM*
CN1C(=O)/C(=C\c2ccccc2OCc2ccccc2)SC1=S | 0% | 1% | -2% | i | 0% | i
CC(C)[C@@H](C(=O)N[C@@H](C(=O)O)c1ccccc1)N1C(=O)N2CCc3c([nH]c4ccccc34)[C@@]2(C)C1=O | -6% | 2% | 6% | i | 4% | i
COc1ccccc1C(CNc1ccc(S(=O)(=O)N2CCCC2)cc1[N+](=O)[O-])N(C)C (configuration not stated) | -2% | u | 9% | i | u | 12µM*
CCCCCC(=O)N1C[C@H](O)[C@@H](n2cc(-c3ccc(F)cc3)nn2)C[C@@H]1c1ccc(Cl)cc1 | u | x | x | u | u | i
CCOc1ccc(NC(=O)C2CCN(c3nnnn3-c3ccccc3)CC2)cc1 | -1% | 3% | -2% | i | 0% | 8.2µM*
C=CCOC(=O)C1=C(C)NC(SCC(=O)Nc2ccc(C)c(Cl)c2)=C(C#N)C1c1ccco1 (configuration not stated) | 16µM* | 11µM* | 11µM* | i | 18µM* | i
Cc1ccc(S(=O)(=O)c2nc(Nc3ccccc3C#N)sc2Cl)cc1 | 2% | 25% | -15% | i | -2% | i
CC(=O)Nc1cc(-c2ccc(N)cc2)cn2c(-c3cccc(C(F)(F)F)c3)cnc12 | -17% | x | x | i | -3% | i
CCCc1c(-c2cccc(Br)c2)ncn1Cc1cccc(-c2ccccc2)c1 | u | x | x | u | u | 16µM*
CCCCC(=O)Nc1ccc(C(=O)NNC(=S)NC(=O)c2ccccc2[N+](=O)[O-])cc1 | 1% | 1% | -14% | i | -5% | i
Cc1ccc(NC(=O)CN(C)C(=O)Cc2coc3cc(C)c(C)cc23)cc1 | -6% | 3% | -26% | i | 0% | i
CC(C(=O)Nc1ccccc1-c1ccccc1)N1CCN(S(=O)(=O)c2ccccc2)CC1 (configuration not stated) | -5% | u | 11% | i | -4% | 2.9µM*
CC(NC(=O)COC(=O)Cn1cnc2ccccc2c1=O)C1CC2CCC1C2 (configuration not stated) | -3% | -2% | -1% | i | -1% | i
CCOC(=O)c1nnn(CC(=O)Nc2cc(F)ccc2F)c1C(=O)OCC | 8% | u | 0% | i | 14% | i
SMILES | HT1080 IDH1KD tx | MCF10A rerep | SW480 rerep | KB-3-1 cytotox | HT1080NT lethal | KB-V1 cytotox
Cc1cc(Cl)c2oc(C(=O)N3CCN(c4ccncc4)CC3)c(C)c2c1 | 12µM* | 5.8µM* | 12µM* | u | 12µM* | u
Cc1cccc(C(=O)Nc2cccc(C(=O)N/N=C/c3cccc(C)n3)c2)c1 | 16% | 14% | -1% | i | 1% | i
Cc1scc(CN2CCN(c3ccccc3F)CC2)c1C | x | x | x | i | x | i
CC/C(=C/c1ccccc1)c1cccc2[nH]c3c(OC)cccc3c12 | u | 21µM* | 11% | u | u | u
CS(=O)(=O)N(CC(=O)Nc1c(F)cccc1F)c1ccc(C23CC4CC(CC(C4)C2)C3)cc1 | u | 2% | -7% | u | u | i
Cc1nnc(CN(C)C(=O)c2cc(COc3ccc(C)c(C)c3)on2)o1 | 0% | 0% | 16% | i | 4% | i
O=C(CC1(O)C(=O)N(CCc2ccccc2)c2ccccc21)c1ccccn1 (configuration not stated) | 25% | -6% | 6% | i | 15% | i
CCN1CCN(C(=S)Nc2cc(C(=O)OC)ccc2C(=O)OC)CC1 | -5% | -1% | 4% | i | -4% | i
O=C(NNc1ccc([N+](=O)[O-])cc1[N+](=O)[O-])c1ccco1 | u | 9% | -1% | u | 18µM* | i
CCC(C)Sc1cccc(-c2nc3ccc(Cl)cn3c2NCc2ccccc2)c1 (configuration not stated) | u | u | 27% | i | u | u
Cc1cc(CN2CCN(CC(=O)Nc3cc(C(F)(F)F)ccc3-n3cncn3)CC2)no1 | -2% | -3% | -10% | i | 0% | 23µM*
O=[N+]([O-])c1cnn2cc(Br)cnc12 | -9% | 13% | -5% | i | -9% | i
Cc1cc(Nc2ccccc2)n(-c2ccccc2)n1 | -3% | 0% | 3% | i | -15% | i
CN1CCN(C2CN(CCc3ccccc3)S(=O)(=O)C2)CC1 (configuration not stated) | 0% | x | x | i | -2% | i
O=C1CN(C(=O)Cn2ncc(Cl)c(Cl)c2=O)c2ccccc2N1 | 4.1µM* | 1.8µM* | 14% | u | 4.6µM* | u

From PubChem
